# VP16 counter: counter-screen for ROR gamma inhibitors: Gal4-VP16 reporter; Drosophila S2 Gal4-VP16 UAS-luciferase, luminescence, 20 h; actives 3.5% (n = 310,000); Potency, µM (doses to about 53.6 µM), inactives show at the top dose activity, negative = inhibition, hits mostly inhibitors;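 also: Gal4-VP16 expression switched on by copper sulfate through the metallothionein promoter; potency is read from the fitted curve at half-maximal effect; nearly all actives have a fitted effect of over 50% in size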
# rTrxR1 inhibitor: blocks rat thioredoxin reductase 1. actives 1% (n = 390,000). Potency, µM (highest dose often 114 µM), for the others: at the top dose activity change, negative = inhibition, hits mostly inhibitors. recombinant rTrxR1, NADPH fluorescence consumption, selenite substrate. AID 588453; also: potency is read from the fitted curve at half-maximal effect; nearly all actives have a fitted effect of over 65% in size
# Target sequence (O89049 whole entry, looked up): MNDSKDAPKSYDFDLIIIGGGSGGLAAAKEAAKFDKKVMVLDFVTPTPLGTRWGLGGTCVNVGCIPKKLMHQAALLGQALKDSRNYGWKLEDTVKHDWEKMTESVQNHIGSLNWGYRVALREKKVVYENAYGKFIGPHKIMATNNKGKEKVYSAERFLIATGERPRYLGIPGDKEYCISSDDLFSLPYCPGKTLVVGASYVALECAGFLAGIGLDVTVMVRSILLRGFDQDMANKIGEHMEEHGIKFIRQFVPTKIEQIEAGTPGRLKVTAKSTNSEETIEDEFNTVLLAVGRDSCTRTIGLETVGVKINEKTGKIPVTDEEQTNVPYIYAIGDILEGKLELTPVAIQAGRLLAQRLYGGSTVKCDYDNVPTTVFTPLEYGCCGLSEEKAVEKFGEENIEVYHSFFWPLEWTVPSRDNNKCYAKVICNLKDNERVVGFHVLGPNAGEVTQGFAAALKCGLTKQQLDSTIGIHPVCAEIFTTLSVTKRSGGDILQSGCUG
#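 Rat TrxR1 (90 nM in the dispensed reagent) was pre-reduced with 400 uM NADPH for 5 min at room temperature, then incubated with compound for 15 min. After 400 uM selenite was added, NADPH fluorescence (Ex 340/Em 450 nm) was followed for 8 min.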
# Coupling enz: inhibits coupling enzyme system, counter-screen for aldolase hits; coupling enzyme system counterscreen, AmpLite Red fluorescence; activity change, negative = inhibition, % at 58.2 µM, hits read low; actives 0.67% (n = 290,000); in the data active = activity change below about -30%
#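 Fluorescence at 525 nm excitation and 598 nm emission measured inhibition of the coupled detection system without aldolase. Compounds (at 57.5 uM final) were preincubated 10 min at room temperature with coupling enzyme reagent before a 20 min substrate/AmpLite Red step.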
# GALK inh: galactokinase (human) inhibition. P51570. Purified GALK, Kinase-Glo residual ATP luminescence. Potency, µM (highest dose often 57.5 µM), inactives show top-dose activity change, negative = inhibition, usual class: inhibitors. actives 0.007% (n = 270,000); also: potency is read from the fitted curve at half-maximal effect
#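 GALK at 5 nM final was combined with compound, 35 uM ATP and 100 uM galactose in HEPES pH8.0 with MgCl2 and DTT. The reaction ran one hour at room temperature before luminescent ATP detection.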
# RORgamma inh: ROR gamma (mouse) transcription inhibition | actives 5.4% (n = 310,000) | Drosophila S2 Gal4-RORgamma UAS-luciferase reporter, 20 h | Potency, µM (top dose mostly 53.6 µM), inactives show at the highest dose activity change, negative = inhibition, hits mostly inhibitors; also: potency is read from the fitted curve at half-maximal effect; nearly all actives have a fitted effect of over 60% in size
#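 Drosophila S2 cells stably expressing Gal4-DBD/mouse RORγ fusion under metallothionein promoter plus UAS-luciferase; compound 1 h, then 700 uM CuSO4 induction for 20 h at ambient temperature; inhibition read as reduced luminescence.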
# TrxR1 substrate: is turned over as a substrate by rat TrxR1. O89049. purified TrxR1 substrate turnover, NADPH consumption readout. Potency, µM (highest dose often 114 µM), for inactives: at the highest dose activity change, negative = substrate turnover. actives 0.01% (n = 390,000). AID 588456; also: potency is read from the fitted curve at half-maximal effect; nearly all actives have a fitted effect of over 50% in size
#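 Rat TrxR1, dispensed at 90 nM, was prereduced with 400 uM NADPH (final) for 5 min at ~22 deg C, then incubated with compound 15 min before 400 uM selenite. A first-read NADPH fluorescence drop versus no-compound background flagged substrates.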
# * marks the source's active call; other numbers are inactive results; ? = inconclusive; nt = not tested or not shown; [ ] = remark or other dose. The list is not random: actives were taken first. Their share in the collection is about 5.9%. Unless noted, calls follow the shape of the dose curve; as a rule, active = well fitted curve in the direction sought with a large enough effect; inconclusive = small, poorly fitted or top-dose-only effect, or another doubt; inactive = no such curve, though single readings can be large; an effect the other way counts as inactive or inconclusive. % is scaled to controls: 0 for no effect and ±100 for the full control effect.
SMILES,VP16 counter,rTrxR1 inhibitor,Coupling enz,GALK inh,RORgamma inh,TrxR1 substrate
Cc1cc(C)cc(N2CC(C)(C)C2=O)c1,0%,10%[57.1 µM],3,10%,0%,10%[57.1 µM]
N/C(=N\OC(=O)c1ccccc1)c1ccccn1,?,24%,-3,28%,1.6µM*,2%
CCOC(=O)N/N=C1\CC(C)CC(C)(C)C1 (configuration not stated),-4%,12%[57.1 µM],0,2%,15%,3%[57.1 µM]
c1ccc(OCCOc2ccccc2-c2nnco2)cc1,0%,-7%,-4,2%,3%,1%
Cc1ccc(NS(=O)(=O)c2ccc(-c3cnc(C4CC4)o3)cc2)cc1,-12%,35%,nt,-10%,?,-7%
CC1(C)Cc2c(c(N3CCOCC3)nc3sc4c(N5CCOCC5)nnnc4c23)CS1,-9%,nt,2,-1%,31%,nt
CC(C)(C)c1ccc(C(=O)N2CCC(=O)N(C(COCc3ccccc3)Cc3ccccc3)CC2)cc1 (configuration not stated),14µM*,12%[57.1 µM],-3,nt,22%,-11%[57.1 µM]
C/C(=N\Nc1nc2ccccc2[nH]1)c1ccccn1,-70%,nt,-8,7%,2.5µM*,nt
O=C(NCCCN1CCN(CCCNC(=O)c2cccc(Cl)c2)CC1)c1cccc(Cl)c1,0%,-11%,0,2%,8%,-6%
O=C(NNc1nc(-c2ccccc2)c2cc(Br)ccc2n1)c1ccc(S(=O)(=O)N2CCOCC2)cc1,13µM*,2%,4,-4%,7.9µM*,-1%
O=C(N[C@@H](Cc1ccccc1)C(=O)OCc1ccccc1)c1nc[nH]c1C(=O)NCc1ccccc1,?,18%,-5,-3%,10µM*,-6%
Cc1cc(OC(F)F)ccc1NC(=S)NC1CCCC1,7.1µM*,1%,1,-3%,2.5µM*,1%
CN1CCN(C(=S)NC(=O)c2ccc(C(C)(C)C)cc2)CC1,2.5µM*,-9%,2,1%,1.4µM*,9%
COc1ccccc1NC1=C(Cl)C(=O)OC1OC(=O)c1ccco1 (configuration not stated),-11%,-4%[57.1 µM],-2,-1%,?,3%[57.1 µM]
CCn1c(=N)n(CC(=O)C(C)(C)C)c2ccccc21,3.2µM*,14%,-8,-1%,?,7%
COc1ccccc1C(=O)Nc1ccc(NC(=O)c2ccco2)cn1,-2%,-8%,2,1%,27%,13%
O=c1nc2s/c(=C\c3ccc(-c4ccccc4[N+](=O)[O-])o3)c(=O)n2nc1-c1ccccc1,-6%,21%,-50*,0%,-5%,6%
CCOc1ccc(C(=O)NCC(=O)NNC(=O)CN(C)S(=O)(=O)c2ccc(Cl)cc2)cc1OCC,nt,10%,nt,nt,nt,2%
CCOC(=O)c1[nH]c(C)c(/C(O)=C2\C(=O)C(=O)N(CCCN3CCOCC3)C2c2cccnc2)c1C (configuration not stated),-6%,45µM*,-2,0%,34%,-14%
CSc1ccc(C2Nc3cccc4cccc(c34)N2)cc1,-13%,?,-9,4%,-10%,-8%
COc1ccccc1-n1c(=O)c(C#N)c(-c2ccc([N+](=O)[O-])cc2)c2cc(C(=O)c3cc(F)ccc3O)cnc21,1%,11%,0,-3%,22%,-4%
Cc1ccn2c(Nc3ccccc3C)c(-c3ccccn3)nc2c1,?,21%,-10,5%,14µM*,-2%
CCOC(=O)c1c(NC(=S)Nc2ccccc2)sc2c1CCCCC2,4µM*,-7%,2,-3%,2.5µM*,10%
Cc1ccc2ncccc2c1NC(=S)NC(=O)c1ccccc1,25%,-69%,-1,-1%,8.9µM*,6%[57.1 µM]
Cc1sc2c(c1C)c(=O)n(CCc1ccccc1)c(=O)n2Cc1cccc(F)c1,nt,20%,nt,nt,nt,-2%
SMILES,VP16 counter,rTrxR1 inhibitor,Coupling enz,GALK inh,RORgamma inh,TrxR1 substrate
O=C1C=CC(=O)N1Cc1ccccc1,?,0.4µM*,5,nt,?,3%
COc1ccc(C(=O)CC(=O)c2ccccc2O)cc1OC,6%[10 µM],3%[57.1 µM],-2,8%,7.1µM*,-3%[57.1 µM]
COc1ccc(C(=O)c2c(C(F)(F)F)oc3c2C(=O)c2ccccc2C3=O)cc1,-5%,34%[57.1 µM],-43*,0%,17%,6%[57.1 µM]
C/C(=N\NC(=O)C(c1ccccc1)c1ccccc1)c1ccc(O)cc1,0%,4%,1,4%,20%,-9%
O=C(NC1C/C(=N/O)c2cc3c(cc21)OCO3)C(F)(F)F (configuration not stated),7%,29%,1,-1%,-10%,2%
O=C1/C(=C/c2cccnc2)SC(=S)N1C1CCS(=O)(=O)C1 (configuration not stated),?,-10%,2,0%,11µM*,-13%
CC(C)c1ccc(NC(=O)CCCN2C(=S)NC(C)(C)CC2C)cc1 (configuration not stated),-3%,1%,6,-1%,23%,2%
CC(C)(C)C(=O)C(Oc1cccc2nonc12)n1cncn1 (configuration not stated),0%,-5%,-2,0%,-5%[10 µM],11%[57.1 µM]
Cc1ccc(C)c(C(=O)CSc2n[nH]c(C)n2)c1,-6%,35µM*,0,3%,-17%,-3%
CC(C)(C)OC(=O)N1CCN(C(=O)c2nc[nH]c2C(=O)N2CCN(c3ccccc3)CC2)CC1,nt,21%[57.1 µM],nt,nt,nt,13%[57.1 µM]
Cc1cc(NC(=O)CSCC(=O)Nc2nc3ccccc3s2)no1,nt,-16%,nt,nt,nt,-7%
CC(Nc1ccc(Cl)cc1)c1cc(Cl)ccc1O (configuration not stated),13µM*,11%[57.1 µM],-2,-2%,?,5%
COc1ccc(OC)c(S(=O)(=O)NCC(c2cccs2)S(=O)(=O)c2ccc(F)cc2)c1 (configuration not stated),nt,3.2µM*,nt,nt,nt,2%[57.1 µM]
CCN(CC)c1c([N+](=O)[O-])c(=O)n(C)c2ccccc12,-3%,24%,-10,-2%,1%,4%[57.1 µM]
C/C(=N\Nc1nc2ccccc2[nH]1)c1cc2ccccc2o1,3.5µM*,10%[57.1 µM],-2,-1%,4.5µM*,-4%
C=CCOc1ccccc1CNCCNC(=O)c1nonc1N,-4%,21%[57.1 µM],4,-2%,20%,-1%[57.1 µM]
CN1C(=O)/C(=N\OC(=O)c2cccc3ccccc23)c2ccccc21,11µM*,?,-8,1%,?,4%
O=[N+]([O-])c1ccc(N/N=C/c2sc(N3CCOCC3)nc2-c2ccccc2)c(S(=O)(=O)Nc2ccccc2Cl)c1,-15%,1%,-5,-1%,7%,-8%
CCOc1cc(N2CCOCC2)c(OCC)cc1NS(=O)(=O)c1ccc(Cl)s1,-6%,-3%,-45*,3%,-33%,-3%

# Source: PubChem (National Center for Advancing Translational Sciences (NCATS))
